Shown are actives, neighbours in structure and some others; about 0.96% of the full set was active somewhere.
TRHR agonist-1 – TRH receptor (human) agonism; 0.18% of 360,000 active; P34981; AID 493084; TRHR cells, calcium flux fluo-8, FDSS agonist mode; activation, % at 2 µM; in the data active means activation above about 30%; further: 0% is about no effect
Target sequence (P34981 whole entry, looked up): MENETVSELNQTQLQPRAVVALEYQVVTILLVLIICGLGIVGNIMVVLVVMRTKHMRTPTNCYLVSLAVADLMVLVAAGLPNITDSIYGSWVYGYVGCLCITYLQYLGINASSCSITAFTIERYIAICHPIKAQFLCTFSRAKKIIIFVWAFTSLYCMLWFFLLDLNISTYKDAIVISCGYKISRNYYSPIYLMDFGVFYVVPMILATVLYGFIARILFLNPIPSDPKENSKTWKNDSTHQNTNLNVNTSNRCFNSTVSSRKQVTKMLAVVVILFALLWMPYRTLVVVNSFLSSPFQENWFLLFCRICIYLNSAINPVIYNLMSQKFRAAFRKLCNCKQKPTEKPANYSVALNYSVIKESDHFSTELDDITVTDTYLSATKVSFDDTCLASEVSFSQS
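TRHR-expressing cells loaded with fluo-8 calcium dye; 23 nL library compound pin-transferred, kinetic FDSS fluorescence (Ex 480/Em 530) recorded about 180 s for agonist-induced calcium release, before a 10 nM TRH EC20 addition for potentiator mode.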
TRPV1 PAM – potentiators of human vanilloid receptor 1 (TRPV1) | AID 540277 | potentiation, % at 8.33 µM | 0.02% of 320,000 active | TRPV1-expressing cells, Fluo-8 calcium influx, capsaicin EC20 potentiation | Q8NER1; in the data active means potentiation above about 80%; inconclusive means between about 30% and that limit; further: 0% is about no effect
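Fluo-8 calcium influx in TRPV1-expressing cells, kinetic read (ex 480/em 520 nm). Compound added and read 3 min for agonist activity, followed by capsaicin at EC20 final and 2 min further read for enhancement.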
TRPV1 ag – agonists of human vanilloid receptor 1 (TRPV1). 0.19% of 320,000 active. activation, % at 8.33 µM. TRPV1-expressing cells, Fluo-8 calcium influx, agonist mode; in the data active means activation above about 80%; inconclusive means between about 30% and that limit; further: 0% is about no effect
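TRPV1-expressing cells were cultured overnight at 35.5C and loaded with Fluo-8 calcium dye for 40 to 90 min at room temperature. After a 10 s baseline, compound was added and calcium influx was read kinetically for 3 min (ex 480/em 520 nm).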
TRPML1 ag – agonists of human TRPML1 channel. Q9GZU1. TRPML1-expressing cells, Ca2+ dye fluorescence, FDSS. activation, % (concentration not given with the values). 0.12% of 410,000 active; in the data active means activation above about 50%; inconclusive means mostly about 30% to 49%; further: 0% is about no effect
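TRPML1-DL cells, Tet-induced overnight (~16 h, 37 degrees C), loaded 45-90 min at room temperature with Ca8 no-wash calcium dye plus quencher. FDSS fluorescence: 10 s baseline, compound pin-transfer, 110 s agonist read, then EC80 54-4 (4uM final) and 110 s antagonist read.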
TRHR enhancer-1 – TRH receptor (human) allosteric enhancement. enhancement, % at 2 µM. 0.66% of 360,000 active. TRHR cells, fluo-8 calcium fluorescence, EC20 TRH enhancement. P34981; in the data active means enhancement above about 30%; further: 0% is about no effect
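Enhancer read-out: after compound pinning and an initial kinetic agonist-mode read, an EC20 of TRH (10 nM final) was injected and fluo-8 calcium signal (Ex 480/Em 530) followed at 1 s/cycle for 100 cycles in TRHR-expressing cells.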
TRPML1 blocker – human mucolipin-1 channel inhibition; activity change, negative = inhibition, % (no concentration beside the values); TRPML1-inducible cells, Ca2+ dye fluorescence, FDSS; active compounds read low; inhibition of EC80 agonist-evoked calcium signal; 0.02% of 390,000 active; AID 624415; in the data active means activity change below about -50%; inconclusive means between about -30% and that limit;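 further: stimulus is agonist 54-4 at its EC80 concentration; on the % scale 0 is the no-effect control and ±100 the full control effect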
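Tet-induced TRPML1-DL cells loaded with Ca8 no-wash calcium dye were read kinetically on FDSS. Compound addition was followed by EC80 agonist 54-4 (4 uM final); inhibition was read over 110 s.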
TRHR enhancer-2 – human TRH receptor allosteric enhancement confirmation. shares compounds with TRHR enhancer-1. TRH receptor cell assay, enhancer confirmation qHTS. activity change, negative = inhibition, % at 46.1 µM. 970 tested, under 10 active. AID 493076;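 further: compound effect scored on response to added TRH at EC20 of 10 nM; 0% is about no effect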
TRHR agonist-2 – human TRH receptor agonism confirmation; TRHR-expressing cells, agonist activation read-out; Potency, µM (doses to about 46.1 µM), for the others: at the highest dose activation, most hits filed as activators; shares compounds with TRHR enhancer-1; 8% of 970 active; further: potency means the concentration at half of the fitted maximal effect; 0% is about no effect; nearly all actives have a fitted effect of over 75% in size
The depositor's hits bear a star; ? = inconclusive; · = not tested or not shown; ! = not confirmed by another sample. Unless noted, the call rests on the fitted dose curve; in most records, active means well fitted curve in the direction sought with a large enough effect; inconclusive means small, poorly fitted or top-dose-only effect, or another doubt; inactive means no such curve, though single readings can be large; an effect the other way counts as inactive or inconclusive.

SMILES	TRHR agonist-1	TRPV1 PAM	TRPV1 ag	TRPML1 ag	TRHR enhancer-1	TRPML1 blocker	TRHR enhancer-2	TRHR agonist-2
CCN(CC(=O)Nc1c(F)cccc1F)C(=O)c1cccc(S(=O)(=O)N2CCCCCC2)c1	0	-7	2	0	42*	-12	-3	1%
N#Cc1c(N)nc(SCC(=O)OCc2ccccc2)c(C#N)c1-c1ccco1	0	13	-2	3	65*	24	-8	4%
O=C(Oc1ccc(C(=S)N2CCOCC2)cc1)c1ccc([N+](=O)[O-])cc1[N+](=O)[O-]	1	10	2	0	0	10	·	·
COc1ccc(N2C(=O)CC(Sc3nc(C)cc(C)c3C#N)C2=O)cc1 (stereo not given)	0	0	-1	0	41*	12	-4	1%
S=C(NCc1ccco1)Nc1ccc(N2CCOCC2)cc1	1	1	0	0	53*	-13	-3	0%
COc1cc(/C=N/NC(=O)c2ccc(-c3ccccc3)cc2)cc(OC)c1OC	0	-1	23	0	9	-7	·	·
CN1CCN(C(=S)NC(=O)c2cccc([N+](=O)[O-])c2)CC1	0	0	-1	0	50*	-2	-3	-1%
Cc1ccc(O/C=C2/Nn3c(nnc3-c3cc(-c4ccccc4)n[nH]3)S2)cc1	·	·	·	0	·	·	·	·
COc1ccc2c(c1)cc(C(=O)N/N=C/c1c(O)c(C(=O)O)cc3ccccc13)n2C	33*	-3	16	6	-1	9	?	18µM*
Cc1cc(C)cc(NC(=O)C(C)N2C(=O)c3ccccc3C2=O)c1 (stereo not given)	-1	?	-1	-1	0	1	·	·
CCOC(=O)c1[nH]c(C)c(/C(O)=C2\C(=O)C(=O)N(CCN(C)C)C2c2ccco2)c1C (stereo not given)	0	-29	-3	0	-3	6	·	·
Cc1cc(C(=O)COC(=O)c2cc(O)c3ccccc3c2O)c(C)n1CC1CCCO1 (stereo not given)	1	-4	1	-1	47*	10	-3	0%
COc1cc2nc(Cl)nc(NC3CCN(C)CC3)c2cc1OC	·	·	·	0	·	·	·	·
CCC(C)Sc1ccc([C@H]2N[C@@](CC(C)C)(C(=O)OC)[C@H]3C(=O)N(C)C(=O)[C@@H]23)cc1 (stereo not given in full)	0	22	28	0	-1	-10	·	·
CCOC(=O)CN1N=C(c2ccc(Cl)cc2)CCC1=O	0	-16	7	-1	41*	-3	-2	2%
CC(=O)N1CCCc2cc(S(=O)(=O)N3CCC(C(=O)NCc4cccc(C)c4)CC3)ccc21	0	·	·	0	1	-5	·	·
O=C(N/N=C/c1cccnc1)c1ccccc1OCc1cccc(Br)c1	-2	23	11	1	-3	-1	·	·
Cc1sc2ncn(CC(=O)NCCCC(=O)N3CCC(C)CC3)c(=O)c2c1C	0	-5	2	-1	-2	6	·	·
O=C(NCC(c1ccco1)N1CCc2ccccc21)c1ccccc1 (stereo not given)	0	-12	?	1	51*	-13	-9	1%
Cc1ccc(S(=O)(=O)N2CCOCC2)cc1C(=O)Nc1ccncc1	1	-11	-2	-1	1	-7	·	·
CCCCOc1ccc(C(=O)N/C(=C/C=C/c2ccccc2)C(=O)O)cc1	29	-2	-4	0	-1	16	-6	0%
C/C=C/c1ccc(OCCCCNCc2ccco2)c(OC)c1	0	-11	14	0	69*	-19	?	?
CCc1ccccc1NC(=O)Cn1nc(C(F)(F)F)c2c1CCCC2	-1	·	·	1	4	10	·	·
O=C(CNC1=NCCS1)c1c[nH]c2ccccc12	·	·	·	-1	·	·	·	·
COc1cccc(N=C2NC(=O)/C(=C/c3cc([N+](=O)[O-])ccc3O)S2)c1	55*	9	5	12	1	-13	5	?
COc1ccc(NC(=O)CN(C)C(=O)c2ccccc2OC)cc1	1	3	1	-1	35*	-2	·	·

Screening results (PubChem)
